S-ASM inh: human S-ASM enzyme inhibition | Potency, µM (top dose mostly 57.5 µM), for the others: at the top dose activity change, negative = inhibition, most hits filed as inhibitors | placental ASM, HMU-PC fluorogenic substrate, 60 min | hit rate 0.006% among 340,000 | P17405; also: potency is read from the fitted curve at half-maximal effect
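Steps: dispense placental human ASM, pin compound, wait 10 min at room temperature, add HMU-PC0 substrate at 9 uM final, incubate 60 min at 37 °C, add stop solution raising pH to 10, read fluorescence.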
Mito fusion yeast: mitochondrial division inhibition or fusion activation; hit rate 0.23% among 320,000; S. cerevisiae fusion-defective mutant growth rescue, CellTiterGlo 48 h; Potency, µM (highest dose often 46.1 µM), inactives show top-dose growth rescue (activation), usual class: activators; also: potency is read from the fitted curve at half-maximal effect; % of control where 0% means no effect; nearly all actives have a fitted effect of over 45% in size
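Growth-rescue viability read-out: after 48 h at the non-permissive 37C in glycerol/ethanol YPEG, yeast mitochondrial fusion mutants are measured by CellTiterGlo luminescence; compounds (23 nl pinned per well) restoring growth score as division inhibitors or fusion activators.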
RGS4 inhibitor: inhibitors of human regulator of G protein signaling 4 | Transcreener GDP fluorescence polarization, RGS4-accelerated GTP hydrolysis | Potency, µM (doses to about 114 µM), inactives show at the top dose activity change, negative = inhibition, hits mostly inhibitors | hit rate 0.039% among 390,000; also: potency is read from the fitted curve at half-maximal effect; % is scaled to controls: 0 for no effect and ±100 for the full control effect; nearly all actives have a fitted effect of over 75% in size
Target sequence (P49798 whole entry, looked up): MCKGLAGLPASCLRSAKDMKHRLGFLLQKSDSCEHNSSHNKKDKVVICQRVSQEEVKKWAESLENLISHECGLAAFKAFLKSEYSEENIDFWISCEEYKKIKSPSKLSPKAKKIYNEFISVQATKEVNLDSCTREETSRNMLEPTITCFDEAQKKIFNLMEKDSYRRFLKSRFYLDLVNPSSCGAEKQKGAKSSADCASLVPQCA
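MLSMR compounds (23 nl, pin-transferred) preincubated 10 min at room temperature with a 500nM (2x) first reagent, then RGS4 at 900nM (2x) plus Transcreener GDP mix added; fluorescence polarization (620/688 nm) read before and after 90 min at 30 °C.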
ClpP mod: qHTS Assay for Activators of ClpP; purified B. subtilis ClpP, FRET peptide cleavage, 20 min; Potency, µM (titrated, usually from 57.5 µM), for the others: top-dose activity change, negative = active; ATP-dependent Clp protease proteolytic subunit (Bacillus subtilis (strain 168)), P80244; hit rate 1.9% among 340,000; AID 651965, 2013; active = well fitted falling curve with a large enough effect; inconclusive = small, poorly fitted or top-dose-only effect; inactive = no such curve, though single readings can be large or run the other way; also: potency is read from the fitted curve at half-maximal effect; the source files actives as falling curves though it sought activators and does not explain the sign; nearly all actives have a fitted effect of over 65% in size
Target sequence (P80244 whole entry, looked up): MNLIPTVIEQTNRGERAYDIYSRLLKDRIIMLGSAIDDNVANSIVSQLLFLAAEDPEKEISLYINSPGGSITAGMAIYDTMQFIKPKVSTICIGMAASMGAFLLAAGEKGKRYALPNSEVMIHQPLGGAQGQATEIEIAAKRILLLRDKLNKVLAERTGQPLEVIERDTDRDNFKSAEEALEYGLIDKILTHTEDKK
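FRET quenching reversal measured ClpP activation: 10 microg/mL B. subtilis ClpP at pH 8 with the FRET-FV decapeptide, read at 430 nm after 320 nm excitation. The 20-min minus 0-min signal was scaled between DMSO/no-enzyme wells and ADEP (5.8 microM final).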
LDHA inh: inhibitors of human lactate dehydrogenase A | purified LDHA, NADH/diaphorase-resazurin fluorescence; active compounds read low | activity change, % (values are at about 110 or 230 µM) | hit rate 0.15% among 480,000 | AID 1347041; in the data active = activity change below about -30%; inconclusive = mostly about -25% to -30%;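 also: plate controls were DMSO wells for no effect and wells without enzyme for full effect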
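Resorufin fluorescence (ex540/em590), read at 0 and 20 min after diaphorase/resazurin addition, reports the NADH left after a 5 min room-temperature reaction of 2 nM human LDH5 with 0.06 mM NADH and 0.2 mM pyruvate.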
mIDH1 inhibitor: blocks human mutant IDH1 R132H enzyme; Potency, µM (top dose mostly 76.6 µM), for the others: at the top dose activity change, negative = inhibition, most hits filed as inhibitors; O75874; IDH1-R132H enzyme, NADPH consumption, diaphorase/resazurin fluorescence; hit rate 0.093% among 390,000; also: potency is read from the fitted curve at half-maximal effect; % is scaled to controls: 0 for no effect and ±100 for the full control effect; nearly all actives have a fitted effect of over 65% in size
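IDH1-R132H (0.5 ug/mL dispensed) in pH 7.5 Tris buffer was preincubated 30 min with compound, then given a substrate mix of 0.016 mM NADPH and 2 mM alpha-KG for 80 min at room temperature; remaining NADPH was read by diaphorase/resazurin fluorescence.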
Active calls of the source: *; [ ] = another dose, or the depositor's remark. Many of the other results were omitted from the sample, so hits are more common in it than they were. Unless noted, calls follow the shape of the dose curve; as a rule, active = well fitted curve in the direction sought with a large enough effect; inconclusive = small, poorly fitted or top-dose-only effect, or another doubt; inactive = no such curve, though single readings can be large; an effect the other way counts as inactive or inconclusive.

For CCCCOc1ccc(-c2nnc(-c3ccncc3)o2)cc1 the results were S-ASM inh -5%, Mito fusion yeast -2%, RGS4 inhibitor 8%, ClpP mod 16µM*, LDHA inh -8 and mIDH1 inhibitor -4%.
For CCC(=O)Nc1cccc(-c2cn3ccccc3n2)c1 the results were S-ASM inh 1%, Mito fusion yeast -3%, RGS4 inhibitor -5%, ClpP mod 10µM*, LDHA inh -4 and mIDH1 inhibitor 0%.
For Cn1nc(C(=O)OCc2nc(N)nc(Nc3ccc(Cl)cc3)n2)c2ccccc2c1=O the results were LDHA inh -16.
Screening CCCn1c(C)nc2c(c1=O)c1nc3ccccc3nc1n2CCC1=CCCCC1 returned S-ASM inh 352%, Mito fusion yeast 4%, RGS4 inhibitor -10%, ClpP mod 32µM*, LDHA inh -2 and mIDH1 inhibitor -28%.
Screening O=C(Nc1ccc2nc(SCC(=O)N3CCc4ccccc43)sc2c1)c1ccccc1 returned RGS4 inhibitor 22%, ClpP mod 8.9µM*, LDHA inh -2 and mIDH1 inhibitor 1%.
For COc1cc(C(=O)Nc2cc3c4c(c2)CC(=O)N4CCC3)cc(OC)c1OC the results were S-ASM inh 4%, Mito fusion yeast 4%, RGS4 inhibitor -18%, ClpP mod 16µM*, LDHA inh -1 and mIDH1 inhibitor 1%.
`Cc1c(C(=O)Nc2cccc(C(F)(F)F)c2)oc2ccc(S(=O)(=O)N3CCC4(CC3)OCCO4)cc12` gave RGS4 inhibitor 3%, ClpP mod -3%, LDHA inh 6 and mIDH1 inhibitor -13%.
`O=C(O)c1ccc(N(c2ccccc2)c2ccccc2)cc1` gave S-ASM inh -7%, Mito fusion yeast -1%, RGS4 inhibitor -48%, ClpP mod 16µM*, LDHA inh -6 and mIDH1 inhibitor 0%.
Screening Cc1ccc2[nH]c3c(NCCN4CCOCC4)ncnc3c2c1 returned S-ASM inh 3%, Mito fusion yeast 4%, RGS4 inhibitor -32%, ClpP mod 1%, LDHA inh 5 and mIDH1 inhibitor 7%.
COC(=O)c1[nH]c2cccc(OC)c2c1NC(=O)CN(C)CC1OCCO1 was read as S-ASM inh 5%, Mito fusion yeast -3%, RGS4 inhibitor 36%, ClpP mod 32µM*, LDHA inh -3 and mIDH1 inhibitor 0%.
`COc1ccc(-c2nc(CC(=O)O)cs2)cc1` gave S-ASM inh 1%, Mito fusion yeast -4%, RGS4 inhibitor -26%[11.4 µM], ClpP mod 22µM*, LDHA inh -1 and mIDH1 inhibitor 0%.
Cc1ccc(Cl)cc1NC(=O)c1ccc(-c2nc(CSc3ccccc3)c(C)o2)cc1 was read as RGS4 inhibitor -1%, ClpP mod 13µM*, LDHA inh 0 and mIDH1 inhibitor -1%.
CCOc1ccccc1Oc1c(C)oc2cc(OC(=O)C(C)(C)C)ccc2c1=O was read as LDHA inh 4.
Cc1cccc(NC(=O)c2ccc(-c3nc(CSc4ccccc4)c(C)o3)cc2)c1C was read as RGS4 inhibitor 9%, ClpP mod -2%, LDHA inh -7 and mIDH1 inhibitor -2%.
Screening Cc1ccc2c(c1)NC(=O)c1cc(S(=O)(=O)N(C)Cc3ccccc3)c(Cl)cc1O2 returned LDHA inh 3.
Screening COc1cc(O)c(C(CC(=O)N2CCC(Cc3ccccc3)CC2)c2ccc3c(c2)OCO3)c(OC)c1 (stereo not given) returned LDHA inh 2.
For COc1ccc2nc(-c3ccccc3)nc(C3CCCCC3)c2c1 the results were S-ASM inh -9%, Mito fusion yeast 3%, RGS4 inhibitor 2%, ClpP mod inconclusive, LDHA inh -5 and mIDH1 inhibitor 16%.
Screening FC(F)(F)c1cc(-c2ccco2)nc(-n2nnc3ccccc32)n1 returned S-ASM inh 39%, Mito fusion yeast 0%, RGS4 inhibitor 20%, ClpP mod 28µM*, LDHA inh -8 and mIDH1 inhibitor 1%.

High-throughput results (PubChem)
